# Reference: paper PMC5540273 (PLoS ONE, 2017)
# Assays:
# Conditions in all cases: concentration: 1 μM, replicates: in singlicate; n = 1
# [1] = test system: JAK1(JH2domain-pseudokinase)
# [2] = test system: JAK2(JH1domain-catalytic)
# [3] = test system: JAK3(JH1domain-catalytic)
# JNK1 = test system: T1, JNK1
# T1 construct: gene MAPK8
# JNK2 = test system: T2, JNK2
# T2 construct: gene MAPK9
# JNK3 = test system: T3, JNK3
# T3 construct: gene MAPK10
# KIT-autoinhibited = test system: KIT-autoinhibited
# KIT = test system: KIT
# LATS1 = test system: LATS1
# LATS2 = test system: LATS2
# LCK = test system: LCK
# LIMK1 = test system: LIMK1
# LIMK2 = test system: LIMK2
# LKB1 = test system: T4, LKB1
# T4 construct: gene STK11
# LOK = test system: T5, LOK
# T5 construct: gene STK10
# LRRK2 = test system: LRRK2
# LTK = test system: LTK
# LYN = test system: LYN
# LZK = test system: T6, LZK
# T6 construct: gene MAP3K13
# MAK = test system: MAK
# 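Note: KINOMEscan kinase panel screen.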
SMILES,%Inh [1] [%],%Inh [2] [%],%Inh [3] [%],%Inh (JNK1) [%],%Inh (JNK2) [%],%Inh (JNK3) [%],%Inh (KIT-autoinhibited) [%],%Inh (KIT) [%],%Inh (LATS1) [%],%Inh (LATS2) [%],%Inh (LCK) [%],%Inh (LIMK1) [%],%Inh (LIMK2) [%],%Inh (LKB1) [%],%Inh (LOK) [%],%Inh (LRRK2) [%],%Inh (LTK) [%],%Inh (LYN) [%],%Inh (LZK) [%],%Inh (MAK) [%]
CCOc1nccc(-c2c(-c3ccc(F)cc3)ncn2C2CCNCC2)n1 [SB-249175],0,26,26,58,89,90.2,8,17,0,29,82,3,11,30,0,0,4,12,3,1
CCNC(=O)/C=C/c1n[nH]c2cc(Sc3ccccc3C(=O)NC)ccc12,0,0,18,15,4,0,95,100,17,22,11,25,11,0,27,0,0,16,14,26
CSc1ccc(NC2=C(c3ccc(Cl)cc3)C(=O)NC2=O)cc1 [SB-317658],0,0,0,0,19,3,0,29,8,0,0,11,1,54,29,43,27,26,0,37
Cc1ccc(Nc2ccnc(Nc3ccc(C)c(F)c3)n2)cc1O.Cl [GW582868],62,48,0,31,16,12,3,93.8,0,0,59,0,0,0,5,57,0,22,24,17
Cc1nn2c(=O)cc(N3CCO[C@H](C)C3)nc2n1Cc1cccc(Cl)c1Cl [GSK2373693],0,22,0,16,9,7,0,51,0,0,13,0,0,0,0,18,27,0,0,15
CN1CCN(Cc2ccc(NC(=O)Nc3ccc(N(C)c4ccnc(Nc5ccc(CS(C)(=O)=O)cc5)n4)cc3)cc2)CC1.Cl [GW827654],84,99.9,98.5,92.7,76,88,61,100,20,37,82,27,31,17,99.9,0,46,70,42,34
COc1cccc(C2=C(Nc3cccc(O)c3)C(=O)NC2=O)c1 [SB-390771],0,15,94.2,46,50,28,0,15,0,1,11,9,18,0,0,0,6,24,0,25
COc1cccc(NC(=O)NCCNc2ccnc(Nc3ccc(F)cc3)n2)c1 [GSK1379879],0,22,0,25,17,13,0,46,0,0,6,0,18,6,0,0,0,0,11,56
Fc1cc(Cl)ccc1Nc1ccnc2cc(-c3ccc(CN4CCOCC4)o3)ccc12 [GW560109],0,35,0,29,23,15,22,100,0,0,97,0,0,0,62,70,57,76,0,7
O=C(Nc1n[nH]c2nc(-c3ccccc3O)ccc12)C1CC1 [SB-711880],0,0,0,38,31,24,32,0,0,0,37,0,0,22,77,0,0,0,20,16
Cc1ccc(NC(=O)c2cccc(N3CCCCC3)c2)cc1-c1ccc(C(=O)NCC2CC2)cc1 [GSK1917008],19,15,0,22,30,10,6,79,0,16,38,8,100,0,32,22,7,0,0,24
CNc1nccc(-c2ccc3c(N)n[nH]c3c2)n1 [GSK2206003],57,47,15,46,36,29,0,57,0,17,19,0,0,5,23,1,27,0,0,29
Cc1cccc(Nc2nc(N[C@H]3CCCC[C@H]3N)ncc2C(N)=O)c1.Cl [GSK986310],91.4,87,80,62,36,27,0,37,18,7,47,15,18,0,0,21,52,34,0,27
Cc1ccc(-c2ccc3occ(-c4ccc(S(C)=O)cc4)c3c2)nn1 (centres unmarked),0,0,0,0,0,0,0,0,13,0,0,0,0,0,0,0,0,1,1,0
COc1cc(Nc2ccnc3cc(-c4ccncc4)ccc23)cc(OC)c1OC.Cl [GW494610],0,12,0,49,54,37,0,76,0,0,98.6,0,0,0,96.9,27,24,67,31,20
CC(C)c1nc(-c2ccc(F)c(NS(=O)(=O)c3c(F)cccc3F)c2)c(-c2ccnc(Nc3ccc(N4CCOCC4)nc3)n2)s1 [GSK1804250],0,4,69,32,70,77,0,97.8,0,0,99.6,100,100,0,99.3,9,6,93.8,58,24
N#Cc1cnc2cc(-c3cnc(CNCCN4CCOCC4)s3)ccc2c1Nc1ccc(Oc2ccccc2)cc1 [GW664114],0,0,0,13,6,0,0,19,0,3,99.7,6,0,0,88,0,0,90,76,28

SMILES,%Inh [1] [%],%Inh [2] [%],%Inh [3] [%],%Inh (JNK1) [%],%Inh (JNK2) [%],%Inh (JNK3) [%],%Inh (KIT-autoinhibited) [%],%Inh (KIT) [%],%Inh (LATS1) [%],%Inh (LATS2) [%],%Inh (LCK) [%],%Inh (LIMK1) [%],%Inh (LIMK2) [%],%Inh (LKB1) [%],%Inh (LOK) [%],%Inh (LRRK2) [%],%Inh (LTK) [%],%Inh (LYN) [%],%Inh (LZK) [%],%Inh (MAK) [%]
CCNc1nccc(-c2c(-c3ccc(F)cc3)ncn2C2CCN(C)CC2)n1,80,0,0,75,96.4,96.3,0,0,0,0,11,0,7,0,0,0,0,0,0,0
COc1ccc(C2=C(Nc3cccc(O)c3)C(=O)NC2=O)cc1 [SB-390766],0,13,0,21,16,1,2,14,0,0,0,0,10,0,0,5,30,52,6,0
O=C(Nc1n[nH]c2nc(-c3ccccc3)ccc12)C1CC1 [SB-708999],0,17,51,16,6,6,0,8,6,0,9,0,31,0,30,0,0,21,2,38
CC(C)NCC(Cc1ccccc1)NC(=O)c1cc(Br)c(-c2ccnc3[nH]ccc23)s1.Cl.Cl (centres unmarked) [GSK1383281],0,71,82,28,12,12,0,50,100,70,11,0,11,0,0,0,0,0,0,34
CC(C)c1nc(-c2cccc(NS(=O)(=O)c3c(F)cccc3F)c2)c(-c2ccnc(Nc3ccc(N4CCOCC4)nc3)n2)s1.Cl [GSK1723980],44,36,92.3,23,31,7,0,99.9,4,0,99.7,100,100,4,99.1,18,0,97.8,52,70
COC(=O)Nc1nc2ccc(Oc3ccc(NC(=O)Nc4cc(C(F)(F)F)ccc4F)cc3)cc2[nH]1.Cl [GW654607],0,55,16,0,65,7,0,100,0,0,99.3,37,16,0,99.1,28,63,86,0,85
Cc1cc(-c2ccnc(Nc3cccc(C#N)c3)n2)cc(C)c1O [GSK1440913],78,92.6,74,98.9,77,99,0,49,0,0,18,14,42,86,17,0,0,20,0,36
CN(c1ccc(NC(=O)Nc2cccc(Cl)c2)cc1)c1ccnc(N)n1.Cl [GW830707],0,27,0,0,0,0,45,100,18,0,7,0,0,20,97.8,66,12,0,0,11
Cc1ccc(NC(=O)c2ccnc(N3CCCCC3)c2)cc1-c1ccc(C(=O)NCC2CC2)cc1 [GW775610],0,90,95.2,42,43,28,8,87,0,0,29,0,0,34,79,0,15,0,0,13
NCCC(NC(=O)c1cc(Br)c(-c2ccnc3[nH]ccc23)s1)c1ccccc1.O=C(O)C(F)(F)F.O=C(O)C(F)(F)F (centres unmarked) [GSK1307810],0,97.1,98.7,30,15,16,0,73,83,93,12,12,30,29,0,14,0,7,30,30
COC(=O)Nc1nc2ccc(Oc3ccc(CC(=O)Nc4cc(C(F)(F)F)ccc4F)cc3)cc2[nH]1 [GW680903],0,7,0,1,6,0,8,100,12,0,22,1,7,0,78,33,0,7,28,37
Cl.Cl.NC(CNC(=O)c1cc(Br)c(-c2ccnc3[nH]ccc23)s1)c1ccccc1 (centres unmarked) [GSK1322949],0,94.3,96.8,44,37,28,0,38,54,93.7,3,0,0,69,0,31,0,0,7,19
Cc1cc(-c2c(-c3ccc(F)cc3)ncn2CCCN2CCOCC2)nc(N)n1 [SB-222517],57,16,0,5,0,0,20,15,15,0,12,0,0,45,18,0,4,17,0,35
CS(=O)(=O)c1cccc(CNc2nc(Nc3ccc4c(c3)CCC(=O)N4)ncc2C(F)(F)F)c1,94.3,99.6,100,49,27,48,30,44,0,0,0,0,0,34,0,16,0,16,0,0
Cn1cc(-c2ccc3c(c2)CCN3C(=O)Cc2cc(F)cc(C(F)(F)F)c2)c2c(N)ncnc21 [GSK2635225],3,10,0,0,13,0,16,100,0,4,62,0,0,16,84,0,18,26,3,26
COc1cccc2c(-c3ccncc3)c(-c3ccc(F)cc3)nn12 [GW468513],67,11,0,96,99.8,99.9,0,8,0,8,23,0,0,0,0,48,28,0,0,27
CN(C)CCNS(=O)(=O)c1ccc(-c2ccnc3[nH]ccc23)cc1 [GSK977620],0,82,56,29,17,15,0,9,29,93,23,0,0,0,0,47,4,0,0,84
